Measurements: PubChem BioAssay (Tox21)
Inconclusive results are not listed. A call without a number means that no potency is given here. Activity calls are given as the source filed them. Calls follow the shape of the dose curve; as a rule, active = well fitted cell-killing curve with a large enough effect in the repeat runs; inconclusive = weak or mixed curves; inactive = no such curve, though single readings can be large or run the other way.

experiment: qHTS assay for identifying genotoxic compounds that show differential cytotoxicity against isogenic chicken DT40 cell lines with known DNA damage response pathways - Rad54/Ku70 mutant cell line (AID 743015); details: DT40 Rad54/Ku70 mutant viability, CellTiter-Glo, 40 h; series mostly up to 66.8 µM; also: nearly all actives have a fitted effect of over 60% in size
Potency is read from the fitted curve at half-maximal effect.

| Structure (SMILES) | Potency |
| --- | --- |
| C[C@@H]1CN(c2c(F)c(N)c3c(=O)c(C(=O)O)cn(C4CC4)c3c2F)C[C@H](C)N1 | inactive |
| CC1(C)C(=O)N(Cl)C(=O)N1Br | inactive |
| CCCCCCC | inactive |
| CCC/C=C/CO | inactive |
| CCOC(=O)c1ccccc1O | inactive |
| Cc1ccc([N+](=O)[O-])cc1Cl | inactive |
| OCCN1CCN(CCO)CC1 | inactive |
| COc1ccccc1OCC(O)COC(N)=O (stereo unspecified) | inactive |
| C=O | inactive |
| CC/C=C\CCOC(=O)CCCCC | inactive |
| CCOc1ccc(NC(N)=O)cc1 | inactive |
| Clc1cccc(-c2cc(Cl)cc(Cl)c2)c1 | inactive |
| CC1=CC(=O)CC(C)(C)C1=O | inactive |
| CN(CC1(C)CCCO1)S(=O)(=O)c1ccc(Cl)c(S(N)(=O)=O)c1 (stereo unspecified) | inactive |
| C=CCCCCCCCCO | inactive |
| CC1=NN(c2cc(Cl)c(S(=O)(=O)O)cc2Cl)C(=O)C1N=Nc1ccc(S(=O)(=O)O)cc1 (stereo unspecified) | inactive |
| O=C(O)C(=O)Cc1c[nH]c2ccccc12 | inactive |
| CS(=O)(=O)c1ccc([C@@H](O)[C@@H](CF)NC(=O)C(Cl)Cl)cc1 | 7.17 µM (active) |
| COc1ccc2nc(NC(=O)Nc3ccccc3)sc2c1 | 16.8 µM (active) |
| O=c1oc2c(O)c(O)cc3c(=O)oc4c(O)c(O)cc1c4c23 | inactive |
| CCC(=O)Nc1ccc(O)cc1 | inactive |
| Cc1nnc(SCC2=C(C(=O)O)N3C(=O)[C@@H](NC(=O)Cn4cnnn4)[C@H]3SC2)s1 | inactive |
| Cc1ccc([N+](=O)[O-])c(N)c1 | inactive |
| CCCOCCC | inactive |
| C=CC1CO1 (stereo unspecified) | inactive |
| Cc1ccc(C(C)C)cc1O | inactive |
